Inconclusive results are not listed. Active and inactive are the calls of the source. Calls come from the whole dose curve; as a rule, active = well fitted cell-killing curve with a large enough effect; inconclusive = small, poorly fitted or top-dose-only effect; inactive = flat fitted curve, though single readings scatter.

Data on 16 molecules can be found in PubChem BioAssay (NCATS).

Test [1] in a line: Cell Viability - LYMP2-007 (AID 979).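 Note: cells exposed to compound for 24 h before reading; nearly all actives have a fitted effect of over 60% in size.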 In a few lines: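 AC50 values come from Hill-equation fits of luminescent intracellular ATP (CellTiter-Glo, 30 min, room temperature) following 24 h compound exposure at 37 C. Cells: LYMP2-007 lymphoblastoid line, 2500 per well, in complete culture medium.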
The nature of test [2]: Cell Viability - LYMP2-008 (AID 980). Note: nearly all actives have a fitted effect of over 60% in size. A digest of the protocol:
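Cytotoxicity determined from ATP-dependent luciferase luminescence (CellTiter-Glo) following 24 h compound exposure of human lymphoblastoid LYMP2-008 cells at 37 C. Concentration-response data fitted to the Hill equation to give AC50.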

The nature of test [3]: Cell Viability - LYMP2-010 (AID 981). Note: nearly all actives have a fitted effect of over 55% in size. A digest of the protocol: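 CellTiter-Glo ATP luminescence measured cytotoxicity after 24 h compound exposure at 37 C. LYMP2-010 cells were seeded at 2500/well, with tetraoctylammonium bromide as control; concentration-response curves gave AC50 values by the Hill equation.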
The nature of test [4]: Cell Viability - LYMP2-012 (AID 982).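 Note: cellular ATP by luciferase luminescence where a drop means cytotoxicity; cells exposed to compound for one day before reading; nearly all actives have a fitted effect of over 55% in size.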
A short description of test [5]: Cell Viability - LYMP2-014 (AID 983). Note: nearly all actives have a fitted effect of over 50% in size. A digest of the protocol: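 Intracellular ATP loss, read by luciferase luminescence, measures acute cytotoxicity after 24 h compound exposure of lymphoblastoid LYMP2-014 cells (2500/well, 37 C). Concentration-response data fitted to the Hill equation for AC50.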
A short description of test [6]: Cell Viability - LYMP2-016 (AID 984). Note: nearly all actives have a fitted effect of over 55% in size. In a few lines: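 Cytotoxicity was scored by luminescent ATP content (CellTiter-Glo) after 24 h compound exposure at 37 C of a human lymphoblastoid line at 2500 cells/well. Concentration-response data were fitted to the Hill equation for AC50.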
Test [7] is described as follows: Cell Viability - LYMP2-018 (AID 985). Note: nearly all actives have a fitted effect of over 50% in size. A digest of the protocol: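 Viability read as CellTiter-Glo luminescence (cellular ATP) after 24 hr compound exposure at 37 C of 2500 LYMP2-018 lymphoblastoid cells/well, pre-plated 5 hr. Hill-equation modelling gave AC50.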
The nature of test [8]: Cell Viability - LYMP2-020 (AID 986). Note: nearly all actives have a fitted effect of over 55% in size. A digest of the protocol: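 Cytotoxicity in qHTS format: luminescent ATP readout from CellTiter-Glo after 24 h compound exposure at 37 C in complete medium. LYMP2-020 lymphoblastoid cells were seeded at 2500/well; concentration-response data fitted to the Hill equation for AC50.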
The nature of test [9]: Cell Viability - LYMP2-022 (AID 987). Note: nearly all actives have a fitted effect of over 55% in size. A digest of the protocol: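 Cytotoxicity read as decreased cellular ATP (CellTiter-Glo luminescence, 30 min room temperature) after 24 hours compound exposure of 2500 lymphoblastoid LYMP2-022 cells/well at 37 C. Concentration-response data fitted with standard Hill equation for AC50.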
Test [10] can be described thus: Cell Viability - LYMP2-024 (AID 988). Note: nearly all actives have a fitted effect of over 60% in size. In a few lines: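 Cytotoxicity was taken as a decrease in ATP (CellTiter-Glo luminescence) after 24 hr compound exposure at 37 C of LYMP2-024 lymphoblastoid cells, 2500 cells/well. Concentration-response data were fitted to the Hill equation to give AC50.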
Potency is the fitted concentration of half-maximal effect.

As for `CC(C)=O`, the Potency result in [1], in test [2], in [3], in test [4], in test [5] and in test [6] was “inactive” throughout. The Potency entry in test [7], in test [8], in test [9] and in test [10] was “inactive” in each case.
`O=S(=O)(O)O`: the Potency entry in test [1], in test [2], in test [3], in [4], in test [5] and in test [6] was “inactive” throughout. For the same molecule, the Potency entry in test [7], in test [8], in test [9] and in [10] was “inactive” each time.
As for `CCOc1ccc2c(c1)C(C)=CC(C)(C)N2`, the Potency entry in [1], in test [2], in [5], in [6] and in [7] was “inactive” each time.
For `IC(I)I`, the Potency entry in [1], in test [2], in [3], in [4], in test [5] and in test [6] was “inactive” throughout. Further, the Potency result in [7], in [8], in test [9] and in test [10] was “inactive” each time.
As for `Cc1ccccc1`, the Potency entry in [1], in test [2], in [3], in test [4], in test [5] and in test [6] was “inactive” each time. Besides, the Potency result in [7], in test [8], in [9] and in test [10] was “inactive” each time.
On to `CC(C)(C)NC(=O)[C@@H]1C[C@@H]2CCCC[C@@H]2CN1C[C@@H](O)[C@H](Cc1ccccc1)NC(=O)[C@H](CC(N)=O)NC(=O)c1ccc2ccccc2n1`, for which the Potency in [2], in [3], in test [4] and in test [9] was 50.1 µM (active) each time.
As for `CC1=C(/C=C/C(C)=C/C=C/C(C)=C/CO)C(C)(C)CCC1`, the Potency in test [3] was 50.1 µM (active); in test [4] it was 50.1 µM (active); in test [7], 50.1 µM (active); in [8] it was 50.1 µM (active); in test [9], 39.8 µM (active); in test [10], 50.1 µM (active).
Turning to `CC(O)CO` (centres undefined), the Potency entry in test [1], in test [2], in test [3], in test [4], in test [5] and in test [6] was “inactive” each time. Also, the Potency result in [7], in test [8], in test [9] and in test [10] was “inactive” each time.
As to `CCCCCCCC(=O)O`, the Potency result in [1], in test [2], in test [3], in [4], in [5] and in test [6] was “inactive” each time. The Potency entry in [7], in test [8], in [9] and in test [10] was “inactive” each time.
For the molecule `CC1=C2[C@@H]([C@H](C)CC[C@H]2/C=C(\C)C(=O)O)[C@H](O)C1`, the Potency result in test [1], in test [2], in [3], in [4], in test [5] and in test [6] was “inactive” throughout. In addition, the Potency result in test [7], in test [8], in [9] and in test [10] was “inactive” in each case.
For the molecule `CCOC(C)=O`, the Potency result in test [1], in test [2], in test [3], in test [4], in test [5] and in test [6] was “inactive” throughout. Further, the Potency entry in test [7], in test [8], in test [9] and in test [10] was “inactive” each time.
`O=CCCCC=O`: the Potency in [1] was 20 µM (active); in [2], 25.1 µM (active); in test [3], 20 µM (active); in test [4], 15.8 µM (active); in test [5] it was 25.1 µM (active); in test [6] it was 25.1 µM (active). In addition, the Potency in test [7] is 20 µM (active); in [8], 15.8 µM (active); in test [9], 10 µM (active); in test [10] it was 12.6 µM (active).
With `CCCCC/C=C\C/C=C\CCCCCCCC(=O)O`, the Potency entry in test [1], in test [2], in test [4], in test [5], in test [6] and in [7] was “inactive” in each case. For the same molecule, the Potency result in [8], in test [9] and in test [10] was “inactive” each time.
Turning to `CCCCCCCC/C=C\CCCCCCCC(=O)O`, the Potency entry in test [1], in test [2], in test [3], in test [4], in test [5] and in test [6] was “inactive” each time. For the same molecule, the Potency result in [7], in test [8], in test [9] and in test [10] was “inactive” in each case.
With `Nc1ccn([C@H]2CS[C@@H](CO)O2)c(=O)n1`, the Potency entry in test [1], in [2], in test [3], in test [4], in test [5] and in test [6] was “inactive” throughout. The Potency result in test [7], in test [8], in [9] and in [10] was “inactive” each time.
In the case of `O=C(O)CCC(=O)C(=O)O`, the Potency result in test [1], in [2], in test [3], in test [4], in test [5] and in test [6] was “inactive” throughout. Also, the Potency result in test [7], in [8], in test [9] and in test [10] was “inactive” in each case.
